Measurements taken from PubChem BioAssay AID1159580 (chemical genetic matrix, 2015).
Where “and” joins values, the source holds several entries; their conditions need not be identical. Equal entries are not always repeated. Screen size: about 5,500 compounds; about 2,000 (36%) were called active. Not shown: some 18% with an inconclusive outcome. No stated cut-off is given here; in the data, active means normalized growth mostly below about 0.91 (no sharp cut-off); inconclusive means no clear call, values can overlap the other calls; inactive means mostly above about 0.92. The list shows a part of the results.

Assay: chemical genetic growth profiling, strain panel (AID 1159580);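 further: tested at 20 µM; growth read once vehicle control cultures reached saturation at 30 °C; 1 = growth at the plate median or of vehicle wells; lower values mean less growth of the strain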
Details: S. cerevisiae deletion strains, growth OD

Measured: normalized growth

CN1CCC[C@H]1c1cccnc1
inactive: locus YAL013W, strain DEP1, active compounds read low 0.998 | locus YAL021C, strain ccr4, active compounds read low 1.02 | locus YAL026C, strain drs2, active compounds read low 1.03 | locus YAL030W, strain snc1, active compounds read low 1.02 | locus YBL061C, strain skt5, active compounds read low 1.03 | locus YBR009C, strain hhf1, active compounds read low 1.02 | locus YBR021W, strain FUR4, active compounds read low 0.968 | locus YBR023C, strain chs3, active compounds read low 1.05 | locus YBR171W, strain sec66, active compounds read low 1.05 | locus YBR229C, strain ROT2, active compounds read low 0.992 | locus YBR231C, strain swc5, active compounds read low 1.02 | locus YBR279W, strain paf1, active compounds read low 1.02 | locus YCL011C, strain gbp2, active compounds read low 1.03 | locus YCL016C, strain dcc1, active compounds read low 1.03 | locus YCL029C, strain bik1, active compounds read low 0.995 | locus YCL061C, strain MRC1, active compounds read low 1 | locus YCL069W, strain vba3, active compounds read low 1.04 | locus YCR088W, strain abp1, active compounds read low 1.02 | locus YDL005C, strain med2, active compounds read low 1.03 | locus YDL035C, strain GPR1, active compounds read low 1.01 | locus YDL040C, strain nat1, active compounds read low 1.02 | locus YDL074C, strain BRE1, active compounds read low 1.03 | locus YDL101C, strain DUN1, active compounds read low 0.994 | locus YDL134C, strain PPH21, active compounds read low 0.994 | locus YDL185W, strain tfp1, active compounds read low 0.983 | locus YDL192W, strain arf1, active compounds read low 0.997 | locus YDR001C, strain nth1, active compounds read low 1.03 | locus YDR069C, strain doa4, active compounds read low 1.02 | locus YDR101C, strain arx1, active compounds read low 1 | locus YDR137W, strain rgp1, active compounds read low 1.05 | locus YDR150W, strain NUM1, active compounds read low 0.999 | locus YDR159W, strain sac3, active compounds read low 1 | locus YDR162C, strain NBP2, active compounds read low 1.03 | locus YDR195W, strain ref2 1.02 | locus YDR297W, strain sur2, active compounds read low 1.02 | locus YDR318W, strain mcm21, active compounds read low 0.983 | locus YDR334W, strain swr1, active compounds read low 1.03 | locus YDR335W, strain msn5, active compounds read low 1.03 | locus YDR388W, active compounds read low 0.996 | locus YDR392W, strain spt3, active compounds read low 0.964 | locus YDR502C, strain sam2, active compounds read low 1 | locus YEL003W, strain gim4, active compounds read low 1.02 | locus YEL037C, strain rad23, active compounds read low 1.03 | locus YEL061C, strain CIN8 (second series), active compounds read low 1.03 | locus YEL061C, strain CIN8, active compounds read low 0.993 | locus YER015W, strain faa2, active compounds read low 1.03 | locus YER016W, strain bim1, active compounds read low 1.02 | locus YER110C, active compounds read low 0.985 | locus YER111C, strain swi4, active compounds read low 1.04 | locus YER155C, strain BEM2 (second series), active compounds read low 0.991 | locus YER155C, strain BEM2, active compounds read low 0.992 | locus YER167W, strain BCK2, active compounds read low 0.98 | locus YFR010W, strain ubp6, active compounds read low 1.03 | locus YGL078C, strain dbp3, active compounds read low 0.994 | locus YGL086W, strain mad1, active compounds read low 0.969 | locus YGL167C, strain pmr1, active compounds read low 1.04 | locus YGL173C, strain kem1, active compounds read low 1.03 | locus YGL227W, strain vid30, active compounds read low 1.04 | locus YGL240W, strain doc1, active compounds read low 1 | locus YGL248W, strain PDE1, active compounds read low 0.985 | locus YGL253W, strain hxk2, active compounds read low 1.04 | locus YGR078C, strain PAC10, active compounds read low 1.04 | locus YGR135W, strain pre9, active compounds read low 1 | locus YGR229C, strain SMI1, active compounds read low 1.02 | locus YGR252W, strain gcn5, active compounds read low 0.949 | locus YHR013C, strain ard1, active compounds read low 1.06 | locus YHR027C, strain rpn1, active compounds read low 1.03 | locus YHR030C, strain SLT2, active compounds read low 0.991 and 0.959 | locus YHR079C, strain IRE1 (second series), active compounds read low 0.996 | locus YHR079C, strain IRE1, active compounds read low 1.03 | locus YHR094C, strain hxt1, active compounds read low 0.989 | locus YHR129C, strain ARP1, active compounds read low 0.99 | locus YHR142W, strain chs7, active compounds read low 1.06 | locus YHR200W, strain rpn10, active compounds read low 0.981 | locus YIL066C, strain RNR3, active compounds read low 0.985 | locus YIL073C, strain SPO22, active compounds read low 0.968 | locus YIL125W, strain kgd1, active compounds read low 0.997 | locus YIR030C, strain dcg1, active compounds read low 0.995 | locus YJL092W, strain hpr5, active compounds read low 1.02 | locus YJL095W, strain BCK1 (second series), active compounds read low 1.02 | locus YJL095W, strain BCK1, active compounds read low 1.01 and 0.947 | locus YJL115W, strain asf1, active compounds read low 1.02 | locus YJL129C, strain trk1, active compounds read low 1.07 | locus YJL134W, strain LCB3, active compounds read low 0.989 | locus YJL154C, strain vps35, active compounds read low 1.02 | locus YJL164C, strain tpk1, active compounds read low 1.02 | locus YJL166W, strain qcr8, active compounds read low 1.03 | locus YJL168C, strain set2, active compounds read low 0.994 | locus YJL187C, strain SWE1 (second series), active compounds read low 0.997 | locus YJL187C, strain SWE1, active compounds read low 1.02 | locus YJR043C, strain POL32, active compounds read low 0.995 | locus YJR066W, strain TOR1, active compounds read low 0.943
